In PubChem BioAssay AID504329 (Southern Research Specialized Biocontainment Screening …, 2011):
Out of some 340,000 compounds screened, about 1,000 (0.29%) were called active. Cut-off read from the data, not from the text of the source: inconclusive = inhibition above about 27% without an active follow-up result; inactive = below that. These entries were drawn from the full list. Potency and affinity values are given separately.

experiment: H1N1 influenza NS1A inhibitors, functional cell based assay (AID 504329); settings: percent inhibition, at 12.5 µM, active compounds read high

Row | SMILES | inhibition
1 | CCOC(=O)N1CCN(C(=O)CN(C)S(=O)(=O)c2ccc3c(c2)c(=O)n(C)c(=O)n3C)CC1 | 1.25% (inactive)
2 | CCn1nc(C)c(/C=N\NC(=O)c2cccc(OC)c2)c1C | -6.26% (inactive)
3 | O=C(Nc1cccnc1)C1CCN(S(=O)(=O)c2cccc3nonc23)CC1 | 7.53% (inactive)
4 | CCOc1cc(/C=C2\SC(=S)N(Nc3ccccc3)C2=O)ccc1O | -19.7% (inactive)
5 | COc1cc(/C=C2\SC(=S)N(Nc3ccccc3)C2=O)ccc1O | 16.4% (inactive)
6 | N#CC1=C2SCCN2C(=O)C(C#N)C12CCCCC2 (stereo unspecified) | -0.17% (inactive)
7 | Cc1cc(C)c2oc(=O)cc(CN3CCN(Cc4ccccc4)CC3)c2c1 | 0.54% (inactive)
8 | COc1cccc(-n2c(SCC(=O)NCc3cccs3)nc3ccccc3c2=O)c1 | 0.54% (inactive)
9 | O=C(c1ccc(F)cc1)N1CCC(C(=O)N2CCN(S(=O)(=O)c3cccc(Cl)c3)CC2)CC1 | -5.53% (inactive)
10 | CCOCCc1nnc(NC(=O)CN2C(=O)c3ccccc3C2=O)s1 | -7.03% (inactive)
11 | CN(C)c1ncc(C2=C(Cl)C(=O)C(N3CCCC3)=C(Cl)C2=O)s1 | 8.59% (inactive)
12 | CN1CCN(C2=C(Cl)C(=O)C(c3cnc(N4CCCCC4)s3)=C(Cl)C2=O)CC1 | 18.9% (inactive)
13 | COc1ccc(C(=O)C2CN(C)CC2c2ccc(Cl)cc2)cc1 (stereo unspecified) | -2.24% (inactive)
14 | CN1CC(C(=O)c2ccc(Cl)cc2)C(c2ccccc2)C1 (stereo unspecified) | -3.51% (inactive)
15 | O=[N+]([O-])c1ccc2nc(N3CCCC3)sc2c1 | -13.2% (inactive)
16 | COc1cc(Cl)c(C)cc1N1C(=O)CN(Cc2ccccc2)C1=S | -3.41% (inactive)
17 | Cc1ccc(S(=O)(=O)N2CC(O)C[C@H]2C(=O)OCC(=O)Nc2ccc(N3CCOCC3)cc2)cc1C (stereo partly specified) | -8.01% (inactive)
18 | COc1ccc(NC(=O)CNCCC2=CCCCC2)cc1 | -5.53% (inactive)
19 | Cc1ccc(S(=O)(=O)N2CC(O)C[C@H]2C(=O)OCC(=O)N2CCN(c3ccc(F)cc3)CC2)cc1C (stereo partly specified) | -4.2% (inactive)
20 | CN1CCN(c2ccc(NC(=O)COc3ccccc3[N+](=O)[O-])cc2)CC1 | 0.13% (inactive)
21 | CC(=O)Nc1ccc(NC(=O)COC(=O)C2CCCCC2)cc1 | -9.9% (inactive)
22 | O=C(COc1cc(F)ccc1[N+](=O)[O-])Nc1ccc(N2CCOCC2)cc1 | 6.79% (inactive)
23 | NS(=O)(=O)c1ccc(NC(=O)COC(=O)C2CCCCC2)cc1 | -11.2% (inactive)

Row | SMILES | inhibition
24 | O=C(CNCCC1=CCCCC1)Nc1ccccc1N1CCCCCC1 | -4.99% (inactive)
25 | COCc1cc(=O)[nH]c(SCC(=O)N2CCOCC2)n1 | -7.79% (inactive)
26 | CC(=O)NC(CC(=O)OCC(=O)N1CCN(S(=O)(=O)c2ccc(Cl)cc2)CC1)c1ccccc1 (stereo unspecified) | -16.1% (inactive)
27 | COCCN(C(=O)CSc1nnc(-c2ccncc2)n1C)c1c(N)n(CC(C)C)c(=O)[nH]c1=O | -15.9% (inactive)
28 | CCSc1oc(-c2ccco2)nc1S(=O)(=O)c1ccc(F)cc1 | 5.79% (inactive)
29 | c1ccc(COc2ccccc2CNC2CCCC2)cc1 | 0.14% (inactive)
30 | O=C(/C=C/c1ccc(Cl)cc1)NCCCN1CCOCC1 | -7.22% (inactive)
31 | CCC(Sc1nc2cc(OC)c(OC)cc2c(=O)n1CCc1ccc(OC)c(OC)c1)C(=O)NCCOC (stereo unspecified) | 7.7% (inactive)
32 | COc1ccc(Cn2c(CCC(=O)NCc3ccco3)nc3cccnc32)cc1 | 0.67% (inactive)
33 | CCc1nnc(NC(=O)c2cc(-c3ccncc3)nc3ccccc23)s1 | -12.1% (inactive)
34 | Cc1ccc(N(C(=O)c2csnn2)C(C(=O)NC(C)(C)C)c2cccnc2)cc1 (stereo unspecified) | -8.33% (inactive)
35 | CC1CN(c2ccc([N+](=O)[O-])c(NCCOc3ccccc3)c2)CCN1 (stereo unspecified) | 4.39% (inactive)
36 | CC1CN(c2ccc([N+](=O)[O-])c(NCCOc3ccc(Cl)cc3)c2)CC(C)N1 (stereo unspecified) | 20.5% (inactive)
37 | COCCN1C(=O)N[C@@H](CCc2ccccc2)[C@@H](C(=O)OC)[C@H]1C | -8.6% (inactive)
38 | COc1ccccc1NC(=O)CSc1nnc(CNC(=O)c2cccs2)o1 | -6.38% (inactive)
39 | O=C(Cn1cnc(S(=O)(=O)N2CCCCC2)c1)Nc1ccc(OC(F)(F)F)cc1 | 2.65% (inactive)
40 | O=S(=O)(Nc1ccc2c(c1)OCCO2)c1c(F)cccc1F | -2% (inactive)
41 | NNc1nc(Nc2ccccc2)nc(Nc2ccccc2)n1 | -2.5% (inactive)
42 | CNc1nc(Cl)nc(Nc2ccccc2)n1 | 6.99% (inactive)
43 | O=C(CCS(=O)CCC(=O)NCc1ccccc1)NCc1ccccc1 | -7.22% (inactive)
44 | CCN1C(=O)/C(=C/C=C2/Sc3ccccc3N2CCO)SC1=S | 8.17% (inactive)
45 | CCN1C(=O)/C(=C/C=C2\C=CN(CC)c3ccccc32)SC1=S | 21% (inactive)
46 | CC(=O)c1ccc(N2CCN(C(=O)Cc3n[nH]c(=O)c4ccccc34)CC2)cc1 | 2.74% (inactive)

Row | SMILES | inhibition
47 | COc1cccc(CN(C)C(=O)c2cccc(OCc3ccccc3)c2)c1 | 5.5% (inactive)
48 | Cc1cc(OC(C)C(=O)NCCN2CCOCC2)c2c(C)c(C)c(=O)oc2c1 (stereo unspecified) | 2.99% (inactive)
49 | CC(=O)/C(N=Nc1c(C)n(C)n(-c2ccccc2)c1=O)=C(\C)O | 1.66% (inactive)
50 | COC(=O)/C(N=Nc1c(C)n(C)n(-c2ccccc2)c1=O)=C(\C)O | 8.11% (inactive)
51 | CCOC(=O)/C(N=Nc1c(C)n(C)n(-c2ccccc2)c1=O)=C(/O)c1ccccc1 | 3.43% (inactive)
52 | Cc1c(N=N/C(C(=O)Nc2ccccc2)=C(/O)c2ccccc2)c(=O)n(-c2ccccc2)n1C | 12.5% (inactive)
53 | CCOC(=O)CC(NC(=O)c1cc2cccc(OC)c2oc1=O)c1ccc(OC)cc1 (stereo unspecified) | -20.4% (inactive)
54 | COc1ccc(-n2c(=O)c3ccccc3n(CC(=O)NC3CCCCC3)c2=O)cc1OC | 10.9% (inactive)
55 | O=S(=O)(c1ccc(Cl)cc1)N1CCCC1c1cccnc1 (stereo unspecified) | -6.92% (inactive)
56 | COc1ccc(CNC(=O)C(OC(=O)c2ccco2)c2ccccc2F)cc1 (stereo unspecified) | 4.89% (inactive)
57 | COc1cc(C(=O)NCc2nnc(SCC(=O)N3CCCCCC3)o2)cc(OC)c1OC | 0.67% (inactive)
58 | CC[C@@]1(C(=O)OC)N[C@H](CN(C)S(=O)(=O)c2ccc(C(C)(C)C)cc2)[C@@H]2C(=O)N(Cc3ccccc3)C(=O)[C@@H]21 | -9.1% (inactive)
59 | Cc1ccc(Nc2nc(N)nc(-c3oc4ccccc4c3C)n2)cc1 | -6.47% (inactive)
60 | COc1cc(/C=N/NC(=O)C(=O)Nc2ccccn2)ccc1O | -6.98% (inactive)
61 | O=C(NCc1ccccn1)C(=O)N/N=C/c1ccc2c(c1)OCO2 | -4.91% (inactive)
62 | Cc1cc(/C=N/NC(=O)C(=O)NCc2ccccn2)c(C)n1-c1ccccc1 | -2.44% (inactive)
63 | O=C(Nc1ccccn1)C(=O)Nc1ccccn1 | -1.25% (inactive)
64 | COc1ccc(-c2c(C)nc3c(-c4ccc(F)cc4)cnn3c2N)cc1 | -14.5% (inactive)
65 | COc1cc(C(=O)NC2=NCCS2)ccc1OCc1c(C)noc1C | -1.34% (inactive)
66 | O=C(CNC(=O)c1cccc(N2C(=O)c3ccccc3C2=O)c1)Nc1ccc(F)c(F)c1 | -11.5% (inactive)
67 | COc1cc(Br)cc(CN2CCN(C)CC2)c1O | 2.34% (inactive)
68 | COc1cc(Br)cc(CN2CCN(c3ncccn3)CC2)c1O | -10.6% (inactive)
69 | COc1cccc(C(=O)Oc2c(CN3CCOCC3)cc(Cl)c3cccnc23)c1 | 4.96% (inactive)

Row | SMILES | inhibition
70 | Cc1c(O)c(CN2CCCC2)cc2c1oc(=O)c1ccccc12 | -0.95% (inactive)
71 | Cc1ccc2c(c1)N(CCC(=O)NC1CC1)C(=O)C(C)O2 (stereo unspecified) | -4.26% (inactive)
72 | COC(=O)c1cc(NC(=S)Nc2cc(Cl)cc(Cl)c2)cc(C(=O)OC)c1 | -5.67% (inactive)
73 | CN(Cc1ccc(F)cc1)C(=O)c1ccc(NC(=O)CC2SC(N3CCCC3)=NC2=O)cc1 (stereo unspecified) | 9.52% (inactive)
74 | Cc1ccc(OCc2nnc(SCC(=O)Nc3ncc(C)s3)o2)cc1 | -2.25% (inactive)
75 | CCCC(=O)Nc1ccc(NC(=O)c2cccs2)cn1 | 20.7% (inactive)
76 | CN(C)c1ccc(CCc2ccc(N)cc2)cc1 | 14.3% (inactive)
77 | CN(C)c1ccc(CN(C)C2CCCCC2)cc1 | -7.34% (inactive)
78 | CCN(Cc1ccccc1)c1ccccc1 | -3.09% (inactive)
79 | NC(N)=N/N=C/c1ccc(N(c2ccccc2)c2ccccc2)cc1 | -36.1% (inactive)
80 | Cc1ccc(C)c(NC(=S)N(CCN(C)C)C(C)c2ccccn2)c1 (stereo unspecified) | 4.89% (inactive)
81 | Cc1cccc(C)c1NC(=S)N(CCN(C)C)C(C)c1ccccn1 (stereo unspecified) | 10.7% (inactive)
82 | Cc1cc(=O)[nH]c(SCC(=O)Nc2ccc(C)c(S(=O)(=O)N3CCCCC3)c2)n1 | 14% (inactive)
83 | O=C(CNC(=O)c1ccco1)Nc1ccc2c(c1)OCCO2 | 5.25% (inactive)
84 | COc1ccc(/C=C/C(=O)NC(=S)NNC(=O)c2c(-c3ccccc3)noc2C)cc1 | -5.37% (inactive)
85 | Cc1[nH]c(=S)[nH]c(=O)c1CCOc1ccccc1 | 21.1% (inactive)
86 | NNC(=S)Nc1ccc(S(=O)(=O)N2CCOCC2)cc1 | -2.99% (inactive)
87 | O=C(N/N=C/c1cc(Cl)cc([N+](=O)[O-])c1O)c1cccc(S(=O)(=O)N2CCOCC2)c1 | 13% (inactive)
88 | O=S(=O)(c1ccc(NC(=S)Nc2ccccc2)cc1)N1CCOCC1 | 1.71% (inactive)
89 | O=S(=O)(c1ccc(NC(=S)N/N=C/c2ccc(O)c(O)c2)cc1)N1CCOCC1 | 7.64% (inactive)
90 | Cc1sc2ncnc(OCC(=O)NC(C)C(C)C)c2c1C (stereo unspecified) | 11.9% (inactive)
91 | N/C(=N\[N+](=O)[O-])N1CCN(C(=O)OC2CCCC2)CC1 | 0.06% (inactive)
